IL1B NFkB inh: blocks IL-1B driven NFkB nuclear translocation in HUVEC cells; HUVEC IL-1B NFkB p65 nuclear translocation imaging; 94,000 compounds, 0.43% hits; inhibition, % at 2 µM; AID 796;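 active = inhibition above about 30% together with a positive call from visual inspection of the well image, limit read from the data; inconclusive = inhibition above a set limit but visual check negative; inactive = inhibition not above a set limit, visual check negative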;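 note: nuclear over cytoplasmic p65 intensity ratio measured by imaging; 0% = IL-1B stimulated DMSO wells and 100% = unstimulated DMSO wells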
HUVEC tox IL1B: HUVEC cytotoxicity counter-screen, IL-1B stimulated; HUVEC cell count loss, Hoechst imaging; cell count reduction, % at 2 µM; 94,000 compounds, 0.41% hits; AID 845;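 active = cell count reduction more than 3 SD above the screen-wide mean, cut at about 70% in these data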;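 note: normalized per plate to untreated control cells as the no-loss baseline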
IL1B NFkB pot: enhances IL-1B driven NFkB nuclear translocation. activation, % at 2 µM. HUVEC IL-1B NFkB p65 nuclear translocation imaging. 94,000 compounds, 0.3% hits. AID 819;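 active = activation above 40%, about the mean plus 3 SD, also judged a hit on visual image review; inconclusive = activation above 40% but not a hit on visual review; inactive = activation not above 40% and no visual hit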;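 note: percent activation is computed from the nuclear over cytoplasmic p65 intensity ratio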
Measles CPE: protection of cells from measles virus | Measles virus-infected cells, CPE protection, absorbance | protection (pct of control), % at 4 µM | 140,000 compounds, 1.5% hits | AID 841; in the data active = protection mostly above about 24%, no sharp cut-off; inactive = mostly below about 26%
* = called active by the depositor; u = inconclusive; x = no result shown. Rows were chosen to be rich in hits. Some 2.1% of all compounds tested hit in one or more screens of this group.

SMILES | IL1B NFkB inh | HUVEC tox IL1B | IL1B NFkB pot | Measles CPE
Cc1ccc(S(=O)(=O)Nc2cccc3ncccc23)s1 | 23 | 14 | -23 | 1
CCCn1c(SCC#N)nc2c(c1=O)C1(CCCC1)Cc1ccccc1-2 | 18 | 93* | -18 | 6
O=c1c2cccc3c2c(nn1CN1CCOCC1)-c1ccccc1-3 | -14 | -40 | 14 | 59*
CC(C)Nc1nc(NC(C)C)nc(NS(=O)(=O)c2ccc(N)cc2)n1 | -16 | 0 | 16 | 30*
CCOc1ccc(OCC)c(N=c2oc3c(C)ncc(CO)c3cc2C(N)=O)c1 | -14 | -2 | 14 | 50*
N#Cc1cc(-c2ccccc2)c[nH]c1=O | -19 | -30 | 19 | 12
COc1ccc(OC)c(NC(=O)c2cc3ccccc3o2)c1 | -1 | 8 | 1 | 6
O=C1c2ccccc2CN1CCNS(=O)(=O)c1ccc(Cl)cc1 | 98* | 92* | -98 | 5
CC(O)c1nc2ccccc2n1CCOc1ccccc1 (stereo not given) | 4 | -20 | -4 | 38*
COc1cc(OC)c(NC2=NCCCCC2)cc1Cl | -14 | -20 | 14 | 8
COc1ccc2[nH]c(=O)c(NC(N)=S)nc2c1 | 6 | 89* | -7 | 7
COc1ccc2oc(=O)c(C(C)=O)cc2c1 | 4 | 13 | -4 | 42*
CCOC(=O)c1cccc(Nc2nc(-c3cccnc3)nc3ccccc23)c1 | -7 | -52 | 7 | 29*
O=C(NC1CCCC1)C(c1ccccn1)N(C(=O)c1csnn1)C1CCCCC1 (stereo not given) | -6 | -2 | 6 | 3
COC(=O)c1ccccc1NS(=O)(=O)c1ccc(O)c(C(=O)O)c1 | x | x | x | 6
O=C(NCCCN1CCCC1=O)c1ccc2c(c1)ncn2C1CCCCC1 | x | x | x | 41*
CN(C)CCNC(=O)CN1C(=O)COc2ccc(C(C)(C)C)cc21 | 0 | 9 | 0 | 14
Clc1ccc2nc(C3CCN(Cc4ccccc4)CC3)[nH]c2c1 | 7 | 1 | -7 | 3
Cc1ccc(CNC(=O)CCC(=O)c2cccs2)cc1 | -22 | -4 | 22 | 60*
CN1C(=O)/C(=C/c2cc(N=Nc3ccccc3)ccc2O)SC1=S | -9 | -38 | 9 | 6
COc1ccc(CNC(=O)C(c2ccco2)N(Cc2ccccc2)C(=O)Cc2cccs2)cc1 (stereo not given) | 12 | -5 | -12 | 23
COc1ccc(CNC(=O)C(c2cccs2)N(Cc2ccco2)C(=O)Cc2cccs2)cc1 (stereo not given) | 0 | 4 | 0 | 25
CC(=O)Nc1sc(C)c(C)c1C(=O)OC1CCOC1=O (stereo not given) | -25 | -11 | 25 | 37*
COc1cccc(N2CCN(C3CC(=O)N(c4ccc(F)c(Cl)c4)C3=O)CC2)c1 (stereo not given) | 96* | 88* | -96 | 2
COC(=O)Cn1cc(C(=O)OC)c2ccccc21 | -6 | -15 | 6 | 7
SMILES | IL1B NFkB inh | HUVEC tox IL1B | IL1B NFkB pot | Measles CPE
Cc1ccc(NC(=S)NCC2CCCO2)cc1 (stereo not given) | -11 | -1 | 11 | 13
O=C(O/N=C1/CCCc2occc21)c1ccccc1 | 1 | 72* | -1 | 6
O=S(=O)(NCCCc1ccccc1)c1ccc(Cl)cc1 | x | x | x | 13
CC(C)C(NS(=O)(=O)c1ccc2c(c1)oc(=O)n2C)C(=O)N1CCN(Cc2ccccc2)CC1 (stereo not given) | 0 | -2 | 0 | 8
COCCCNC(=S)NC1CCCCC1 | x | x | x | 14
COc1ccc(NC(=O)C2CCCCN2CC(=O)OCc2ccccc2)cc1OC (stereo not given) | -16 | 8 | 16 | 2
COC(=O)c1c(NC(=O)CN2CCN(c3ccccc3)CC2)c2c(C)cccc2n1C | 6 | -6 | -6 | 42*
CCN(CC)S(=O)(=O)c1ccc(Cl)c(C(=O)NC)c1 | -6 | -47 | 6 | 45*
C/C(=C\C(=O)c1ccccc1)Nc1ccc2c(c1)OCO2 | x | x | x | 30*
CC1CCN(c2oc(-c3cccc4ccccc34)nc2C#N)CC1 | 100* | 94* | -100 | 27
CCc1ccc(CCC(=O)Nc2ncc(Cc3ccccc3Cl)s2)o1 | x | x | x | 1
CCOC(=O)/C=C/S(=O)(=O)c1ccc(NC(C)=O)cc1 | 33* | -8 | -33 | 0
CC12CC(c3ccccc3O1)C(C(=O)NCc1ccccc1)C(=O)N2 (stereo not given) | 2 | 4 | -1 | 2
O=C(COC(=O)c1cnccn1)NCc1ccccc1 | -2 | -1 | 2 | 2
O=C1C2C3C=CC([C@@H]2C(=O)N1Cc1cccnc1)C31CC1 (stereo not given in full) | 0 | -9 | 0 | 45*
CCNc1c2c(nc3ccccc13)CC(C)(C)CC2=O | 97* | 79* | -97 | 19
C/C(N)=C(\C#N)C(=O)NCc1ccccn1 | -1 | -9 | 1 | 9
CN1CCN(S(=O)(=O)c2ccc(Sc3nnc(-c4cccs4)n3-c3ccccc3)nc2)CC1 | 2 | -36 | -3 | 3
COc1ccccc1NC(CC(=O)c1ccccc1)C(=O)OCC(=O)c1ccc(C)c(C)c1 (stereo not given) | x | x | x | 6
CCOC(=O)C(C)n1ncn2cccc2c1=O (stereo not given) | -18 | -11 | 18 | 4
Cc1ccc(-c2nc3ccccc3c(=O)n2CCCN2CCOCC2)cc1 | -26 | -10 | 26 | 16
CC12c3ccccc3C(c3ccccc31)C1C(=O)N(Cc3cccnc3)C(=O)[C@H]12 (stereo not given in full) | x | x | x | 4
COc1ccc(S(=O)(=O)NNC(=O)c2csc(-n3nc(C)cc3C(F)(F)F)n2)cc1OC | -52 | -5 | 52* | 16
CCSc1nnc(NC(=O)CSc2nc3c(c(=O)n2-c2ccccc2OC)SCC3)s1 | 12 | -25 | -12 | 5
COc1ccc(S(=O)(=O)NCCSCc2ccco2)cc1Cl | -20 | -25 | 20 | 9
SMILES | IL1B NFkB inh | HUVEC tox IL1B | IL1B NFkB pot | Measles CPE
COc1ccc2occ(NC(C)=O)c2c1 | 6 | 6 | -5 | 42*
CCOC(=O)N1CCC(NC(=O)c2cc(C(=O)NC3CCCC3)ccc2CO)CC1 | 61* | 40 | -61 | 26
COC(=O)c1sccc1NC(=O)c1ccc(OC)cc1 | 8 | -8 | -8 | 3
Cc1c(Cl)cccc1NC(=O)CN1CCC(C(O)(c2ccccc2)c2ccccc2)CC1 | 49* | -9 | -49 | 17
COc1ccc(N2C(=O)CS/C2=C\[N+](=O)[O-])cc1 | -3 | -12 | 3 | 5
Nc1nc2ccc(O)cc2s1 | 35* | -33 | -35 | 9
CCOC(=O)c1ccc(NC(=O)CC2C(=O)N(c3ccc(F)cc3)C(=O)N2CCC(C)C)cc1 (stereo not given) | 3 | -19 | -3 | 3
COc1ccc(Cl)cc1NC(=O)CN1CCC(n2nnc3cc(F)ccc32)CC1 | 100* | 92* | -100 | 5
COc1ccc(CNC(=O)C2CCCN(S(=O)(=O)c3cc(C)ccc3OC)C2)cc1 (stereo not given) | 64* | 8 | -64 | 11
Cc1ncsc1CCSc1nc2ccccc2c(=O)n1C | 28 | 80* | -27 | 11
Cc1ccc2oc(-c3ccc(C)c(NC(=O)Cc4cccs4)c3)nc2c1 | x | x | x | 8
CC(C)OC(=O)CC(NC(=O)OC(C)(C)C)c1ccccc1 (stereo not given) | x | x | x | 4
COC(=O)c1cc(OC)c(OC)cc1NC(=S)N1CCN(C)CC1 | -1 | 73* | 1 | 15
CN(C)CCCNCCCNC(=O)c1ccncc1 | 4 | -3 | -4 | 1
